Screens deposited in PubChem by National Center for Advancing Translational Sciences (NCATS).
An excerpt weighted towards active compounds, which were near 2.8% of everything screened.
Pol eta inh = DNA polymerase eta (human) inhibition. Potency, µM (top dose mostly 114 µM), usual class: inhibitors. recombinant Pol eta, fluorescent DNA replication assay. AID 588591. actives 1.2% (n = 390,000). Q9Y253
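Fluorescent replication assay: 50 nM final substrate added after a 15 min room-temperature compound preincubation with 10 nM enzyme. Signal taken at 0 min and again at 10 min.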
POLI inh = inhibitors of human DNA polymerase iota. Pol iota fluorescent replication assay, 10 min. Q9UNA4. actives 1% (n = 390,000). Potency, µM (doses to about 115 µM), actives largely listed as inhibitors
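Pol iota at 10 nM preincubated 15 min with compounds at room temperature; reaction started with fluorescent substrate, 50 nM final. Fluorescence read kinetically at 0 and 10 min; buffer-only wells as negative control.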
PI5P4K alpha inh = PI5P4K alpha (human) kinase inhibition; P48426; PI5P4Kalpha enzyme, ADP-Glo luminescence, 60 min; stronger effect = lower value; max response, %; actives 1.2% (n = 330,000); AID 652105; active = max response of -50% or lower; inconclusive = between -30% and -50%; inactive = -30% or higher; note: value at the top dose of about 77 µM
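Quantitative HTS of the MLSMR library against PI5P4Kalpha with substrate. ATP added last at 5 microM final; room temperature, 60 minutes. Remaining ATP depleted, ADP converted and read as luminescence.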
Pol beta inh = DNA polymerase beta (human) inhibition | P06746 | Pol beta primer extension/strand displacement, fluorescence kinetic | Potency, µM (top dose mostly 114 µM), usual class: inhibitors | actives 1.3% (n = 340,000) | AID 485314
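Curves were derived by four-parameter Hill fits of normalized qHTS data. The kinetic fluorescent primer-extension read was taken at 0 and 10 min after 50 nM substrate, following a 15 min room-temperature preincubation of 10 nM enzyme with compounds.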
POLK inh = DNA polymerase kappa (human) inhibition; Q9UBT6; purified Pol kappa, fluorescent DNA synthesis assay, 10 min; Potency, µM (top dose mostly 107 µM), most hits filed as inhibitors; actives 0.53% (n = 400,000); AID 588579
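Activity was followed as the change in fluorescence between reads at 0 and 10 min after starting the reaction with 50 nM substrate. Beforehand, 10 nM polymerase had been preincubated with compound for 15 min at room temperature.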
FEN1 inh = human FEN1 inhibition; actives 0.35% (n = 390,000); Potency, µM (titrated, usually from 114 µM), most hits filed as inhibitors; AID 588795; Recombinant FEN1 flap cleavage, fluorescence, 15 min; P39748; note: nearly all actives have a fitted effect of over 65% in size
Target sequence (P39748 whole entry, looked up): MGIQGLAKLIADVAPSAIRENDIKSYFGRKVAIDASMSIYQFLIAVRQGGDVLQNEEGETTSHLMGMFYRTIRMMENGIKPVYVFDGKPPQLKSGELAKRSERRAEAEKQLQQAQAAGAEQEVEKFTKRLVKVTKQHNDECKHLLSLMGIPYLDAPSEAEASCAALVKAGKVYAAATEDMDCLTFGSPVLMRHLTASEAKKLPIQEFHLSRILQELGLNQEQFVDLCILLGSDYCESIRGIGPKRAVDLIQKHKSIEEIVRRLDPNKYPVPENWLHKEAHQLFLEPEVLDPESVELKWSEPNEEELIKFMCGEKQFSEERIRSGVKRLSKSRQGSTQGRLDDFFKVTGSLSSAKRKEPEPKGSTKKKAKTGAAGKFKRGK
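With each library titrated from low to high concentration, compounds met 10 nM FEN1 for 15 min at room temperature before 50 nM substrate was added; readings at 0 and 15 min fed four-parameter Hill curve fits.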
Numbers stand for hits. Unless noted, calls come from the whole dose curve; as a rule, active = well fitted curve in the direction sought with a large enough effect; inconclusive = small, poorly fitted or top-dose-only effect, or another doubt; inactive = no such curve, though single readings can be large; an effect the other way counts as inactive or inconclusive.

Results for COc1ccc(CN2CC[C@H]3C=CC[C@@H](C(=O)Nc4nccs4)[C@H]3C2=O)cc1OC ?
POLI inh: inactive; POLK inh: inactive; FEN1 inh: inactive

Results for COc1ccccc1/C=N/Nc1nncc2ccccc12 ?
Pol eta inh: inactive; POLI inh: inactive; PI5P4K alpha inh: inactive; Pol beta inh: inactive; POLK inh: inactive; FEN1 inh: inactive

What do the screens show for `O=S(=O)(NC1=NCCCCC1)c1ccc2sc(NS(=O)(=O)c3ccc4ccccc4c3)nc2c1`?
Pol eta inh: inconclusive; POLI inh: 11.2µM; PI5P4K alpha inh: inactive; Pol beta inh: inactive; POLK inh: inactive; FEN1 inh: inactive

Results for Cc1ccc(OCC(=O)c2cc(C)n(Cc3cccs3)c2C)c([N+](=O)[O-])n1 ?
Pol eta inh: inactive; POLI inh: inactive; PI5P4K alpha inh: inactive; Pol beta inh: inconclusive; POLK inh: inactive; FEN1 inh: inactive

Results for COc1ccc(S(=O)(=O)CC(=O)c2cc3cccc(C)c3oc2=O)cc1 ?
Pol eta inh: 50µM; POLI inh: inconclusive; PI5P4K alpha inh: inconclusive; Pol beta inh: inconclusive; POLK inh: inactive; FEN1 inh: inactive

Results for Cc1cc(C)n(C(N)=NC(=O)c2ccccc2)n1 ?
Pol eta inh: inactive; PI5P4K alpha inh: inactive

Results for Cc1ccc(C)n1-c1cccc(N)c1 ?
Pol beta inh: inactive

How did O=C1OC(c2ccccc2)=N/C1=C\C=C\c1ccco1 do in these assays?
Pol eta inh: inactive; POLI inh: inconclusive; PI5P4K alpha inh: inactive; Pol beta inh: inactive; POLK inh: inactive; FEN1 inh: inactive

Results for CCC(C)c1ccc(OCC(=O)Nc2ccc3c(c2)C(=O)NC3=O)cc1 (centres undefined) ?
Pol eta inh: inactive; POLI inh: inactive; PI5P4K alpha inh: inactive; Pol beta inh: 35.5µM; POLK inh: inactive; FEN1 inh: inactive

What do the screens show for `CCN(CC)c1ccc(C(=O)NCc2ccc3c(c2)CCN3C(=O)c2ccc(F)cc2)cc1`?
Pol eta inh: 79.4µM; POLI inh: inactive; Pol beta inh: inactive; POLK inh: inactive; FEN1 inh: inactive

What do the screens show for `CCN(c1ccc(C)c(C)c1)S(=O)(=O)c1ccc2c(c1)CCN2C(=O)CCC(=O)O`?
Pol eta inh: inactive; POLI inh: inactive; Pol beta inh: 89µM; POLK inh: inactive; FEN1 inh: inactive

Results for CC(=O)c1c(C)[nH]c(C(=O)OCC(=O)c2c[nH]c3ccccc23)c1C ?
Pol eta inh: inactive; POLI inh: 79µM; PI5P4K alpha inh: inactive; POLK inh: inactive; FEN1 inh: inactive

Results for C/C=C/C=C/[C@H]1Cc2cc(O)cc(O)c2O1 ?
Pol beta inh: 50µM

What do the screens show for `Cc1c(C(=O)OCC2CCCO2)[nH]c2c1C(=O)CC(c1ccco1)C2` (centres undefined)?
Pol eta inh: 3.2µM; POLI inh: inconclusive; PI5P4K alpha inh: -76; Pol beta inh: 10µM; POLK inh: 28µM; FEN1 inh: inconclusive

How did Cc1cccn2c(=O)c(C(=O)NCc3cccc(F)c3)cnc12 do in these assays?
Pol eta inh: inactive; POLI inh: inactive; Pol beta inh: inactive; POLK inh: inactive; FEN1 inh: inactive

Results for c1cn(-c2cc(-c3ccc4c(c3)OCO4)ncn2)cn1 ?
POLK inh: 25µM

How did COc1cc(C#N)c(N=C(SCC#N)N2CCOCC2)cc1OC do in these assays?
Pol eta inh: inactive; POLI inh: inactive; PI5P4K alpha inh: inactive; Pol beta inh: inactive; POLK inh: inactive; FEN1 inh: inactive

How did Cc1ccc(S(=O)(=O)c2ccc(Oc3cccc(C)c3)cc2)cc1 do in these assays?
Pol eta inh: inactive; POLI inh: inactive; PI5P4K alpha inh: inactive; Pol beta inh: inactive; POLK inh: inactive; FEN1 inh: inactive
